Out of some 5,500 compounds screened, about 2,000 (36%) were called active. Not shown: some 18% with an inconclusive outcome. Cut-off read from the data, not from the text of the source: active = normalized growth mostly below about 0.91 (no sharp cut-off); inconclusive = no clear call, values can overlap the other calls; inactive = mostly above about 0.92. The list shows a part of the results.
Test: chemical genetic growth profiling, strain panel (AID 1159580);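 note: tested at 20 µM; growth read once vehicle control cultures reached saturation at 30 °C; 1 = growth at the plate median or of vehicle wells; lower values mean less growth of the strain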
Conditions: growth OD

Measured: normalized growth

COc1cc(C(=O)O)c(O)c2c1OCO2
inactive: S. cerevisiae deletion strains, locus YAL013W, strain DEP1, hits give low values 1.01 | S. cerevisiae deletion strains, locus YBR021W, strain FUR4, hits give low values 0.999 | S. cerevisiae deletion strains, locus YBR229C, strain ROT2, hits give low values 0.999 | S. cerevisiae deletion strains, locus YCL029C, strain bik1, hits give low values 0.995 | S. cerevisiae deletion strains, locus YDL035C, strain GPR1, hits give low values 1.02 | S. cerevisiae deletion strains, locus YDL074C, strain BRE1, hits give low values 1.05 | S. cerevisiae deletion strains, locus YDL101C, strain DUN1, hits give low values 1.01 | S. cerevisiae deletion strains, locus YDL134C, strain PPH21, hits give low values 1.01 | S. cerevisiae deletion strains, locus YDL185W, strain tfp1, hits give low values 1 | S. cerevisiae deletion strains, locus YDL192W, strain arf1, hits give low values 1 | S. cerevisiae deletion strains, locus YDR101C, strain arx1, hits give low values 0.989 | S. cerevisiae deletion strains, locus YDR150W, strain NUM1, hits give low values 1.01 | S. cerevisiae deletion strains, locus YDR162C, strain NBP2, hits give low values 1.02 | S. cerevisiae deletion strains, locus YDR318W, strain mcm21, hits give low values 1 | S. cerevisiae deletion strains, locus YDR388W, hits give low values 1 | S. cerevisiae deletion strains, locus YDR502C, strain sam2, hits give low values 0.999 | S. cerevisiae deletion strains, locus YEL061C, strain CIN8, hits give low values 1 | S. cerevisiae deletion strains, locus YER110C, hits give low values 1 | S. cerevisiae deletion strains, locus YER155C, strain BEM2, hits give low values 1 | S. cerevisiae deletion strains, locus YER167W, strain BCK2, hits give low values 1.01 | S. cerevisiae deletion strains, locus YGL078C, strain dbp3, hits give low values 1.01 | S. cerevisiae deletion strains, locus YGL086W, strain mad1, hits give low values 1 | S. cerevisiae deletion strains, locus YGL248W, strain PDE1, hits give low values 1.01 | S. cerevisiae deletion strains, locus YGR078C, strain PAC10, hits give low values 1.03 | S. cerevisiae deletion strains, locus YGR135W, strain pre9, hits give low values 0.996 | S. cerevisiae deletion strains, locus YGR229C, strain SMI1, hits give low values 1.02 | S. cerevisiae deletion strains, locus YGR252W, strain gcn5, hits give low values 1.02 | S. cerevisiae deletion strains, locus YHR030C, strain SLT2, hits give low values 1.01 | S. cerevisiae deletion strains, locus YHR079C, strain IRE1 (second series), hits give low values 1 | S. cerevisiae deletion strains, locus YHR094C, strain hxt1, hits give low values 1 | S. cerevisiae deletion strains, locus YHR129C, strain ARP1, hits give low values 1.01 | S. cerevisiae deletion strains, locus YHR200W, strain rpn10, hits give low values 1.01 | S. cerevisiae deletion strains, locus YIL066C, strain RNR3, hits give low values 1.02 | S. cerevisiae deletion strains, locus YIL073C, strain SPO22, hits give low values 1.02 | S. cerevisiae deletion strains, locus YIL125W, strain kgd1, hits give low values 1 | S. cerevisiae deletion strains, locus YIR030C, strain dcg1, hits give low values 1 | S. cerevisiae deletion strains, locus YJL095W, strain BCK1, hits give low values 1.01 | S. cerevisiae deletion strains, locus YJL134W, strain LCB3, hits give low values 1 | S. cerevisiae deletion strains, locus YJL168C, strain set2, hits give low values 1 | S. cerevisiae deletion strains, locus YJL187C, strain SWE1 (second series), hits give low values 1.01 | S. cerevisiae deletion strains, locus YJR043C, strain POL32, hits give low values 1.02 | S. cerevisiae deletion strains, locus YJR075W, strain HOC1, hits give low values 1 | S. cerevisiae deletion strains, locus YKL009W, strain mrt4, hits give low values 1.01 | S. cerevisiae deletion strains, locus YKL068W, hits give low values 1.01 | S. cerevisiae deletion strains, locus YKL085W, strain MDH1 (second series), hits give low values 1 | S. cerevisiae deletion strains, locus YKL085W, strain MDH1, hits give low values 1 | S. cerevisiae deletion strains, locus YKL190W, strain CNB1, hits give low values 1.01 | S. cerevisiae deletion strains, locus YKR001C, strain vps1, hits give low values 1.01 | S. cerevisiae deletion strains, locus YLR039C, strain RIC1, hits give low values 1.04 | S. cerevisiae deletion strains, locus YLR058C, strain SHM2, hits give low values 1.01 | S. cerevisiae deletion strains, locus YLR102C, strain apc9, hits give low values 1 | S. cerevisiae deletion strains, locus YLR262C, strain YPT6, hits give low values 1.03 | S. cerevisiae deletion strains, locus YLR268W, strain sec22, hits give low values 1 | S. cerevisiae deletion strains, locus YLR330W, strain CHS5, hits give low values 1.01 | S. cerevisiae deletion strains, locus YLR342W, strain FKS1 (second series), hits give low values 1.01 | S. cerevisiae deletion strains, locus YLR371W, strain rom2, hits give low values 1.02 | S. cerevisiae deletion strains, locus YLR418C, strain cdc73, hits give low values 1 | S. cerevisiae deletion strains, locus YML016C, strain PPZ1, hits give low values 1.01 | S. cerevisiae deletion strains, locus YML032C, strain rad52, hits give low values 1.02 | S. cerevisiae deletion strains, locus YML124C, strain tub3, hits give low values 0.998 | S. cerevisiae deletion strains, locus YMR078C, strain ctf18, hits give low values 1 | S. cerevisiae deletion strains, locus YMR223W, strain ubp8, hits give low values 1.01 | S. cerevisiae deletion strains, locus YMR263W, strain SAP30, hits give low values 1.02 | S. cerevisiae deletion strains, locus YMR307W, strain GAS1, hits give low values 0.961 | S. cerevisiae deletion strains, locus YNL067W, strain RPL9B, hits give low values 1.01 | S. cerevisiae deletion strains, locus YNL128W, strain TEP1, hits give low values 1.02 | S. cerevisiae deletion strains, locus YNL153C, strain GIM3, hits give low values 1.02 | S. cerevisiae deletion strains, locus YNL233W, strain BNI4, hits give low values 1.01 | S. cerevisiae deletion strains, locus YNL250W, strain rad50, hits give low values 1.01 | S. cerevisiae deletion strains, locus YNL271C, strain bni1, hits give low values 1.01 | S. cerevisiae deletion strains, locus YNL298W, strain CLA4, hits give low values 1.01 | S. cerevisiae deletion strains, locus YNL307C, strain MCK1, hits give low values 1.01 | S. cerevisiae deletion strains, locus YNL322C, strain KRE1, hits give low values 1.01 | S. cerevisiae deletion strains, locus YNR052C, strain pop2, hits give low values 1.01 | S. cerevisiae deletion strains, locus YOL006C, strain TOP1, hits give low values 0.995 | S. cerevisiae deletion strains, locus YOL012C, strain htz1 1.11 | S. cerevisiae deletion strains, locus YOL147C, strain pex11, hits give low values 0.998 | S. cerevisiae deletion strains, locus YOR061W, strain CKA2, hits give low values 1.01 | S. cerevisiae deletion strains, locus YOR069W, strain VPS5, hits give low values 1.01 | S. cerevisiae deletion strains, locus YOR136W, strain idh2, hits give low values 1 | S. cerevisiae deletion strains, locus YOR144C, strain elg1, hits give low values 0.997 | S. cerevisiae deletion strains, locus YOR184W, strain ser1, hits give low values 1.01 | S. cerevisiae deletion strains, locus YOR316C, strain cot1, hits give low values 1.01 | S. cerevisiae deletion strains, locus YPL055C, strain LGE1, hits give low values 1.04 | S. cerevisiae deletion strains, locus YPL241C, strain CIN2, hits give low values 1.01 | S. cerevisiae deletion strains, locus YPR119W, strain clb2, hits give low values 0.997 | S. cerevisiae deletion strains, locus YPR141C, strain kar3, hits give low values 1.01 | S. cerevisiae deletion strains, locus YPR163C, strain tif3, hits give low values 1 | S. cerevisiae deletion strains, locus YPR167C, strain met16, hits give low values 1.01 | S. cerevisiae deletion strains, strain wtn01, hits give low values 0.982 | S. cerevisiae strains, strain wild type, hits give low values 1.02
